Measurements published in the supplement of paper PMC11732987, “Enantioselective OTUD7B fragment discovery through chemoproteomics screening and high-throughput optimisation” (Communications Chemistry, 2025).

Experiments:
Experiment in all cases: log2 ratio of Biotin-Ahx-Ub-VS probe labelling (fragment/DMSO); higher = less target engagement (more negative = stronger competition), active = hit call of the paper (q ≤ 0.05, log2 ratio ≤ -1)
Conditions in all cases: compound concentration: 200 uM; treatment time: 3 h
[1] = target: T1, USP42 (UniProt Q9H9J4)
T1 sequence (whole entry): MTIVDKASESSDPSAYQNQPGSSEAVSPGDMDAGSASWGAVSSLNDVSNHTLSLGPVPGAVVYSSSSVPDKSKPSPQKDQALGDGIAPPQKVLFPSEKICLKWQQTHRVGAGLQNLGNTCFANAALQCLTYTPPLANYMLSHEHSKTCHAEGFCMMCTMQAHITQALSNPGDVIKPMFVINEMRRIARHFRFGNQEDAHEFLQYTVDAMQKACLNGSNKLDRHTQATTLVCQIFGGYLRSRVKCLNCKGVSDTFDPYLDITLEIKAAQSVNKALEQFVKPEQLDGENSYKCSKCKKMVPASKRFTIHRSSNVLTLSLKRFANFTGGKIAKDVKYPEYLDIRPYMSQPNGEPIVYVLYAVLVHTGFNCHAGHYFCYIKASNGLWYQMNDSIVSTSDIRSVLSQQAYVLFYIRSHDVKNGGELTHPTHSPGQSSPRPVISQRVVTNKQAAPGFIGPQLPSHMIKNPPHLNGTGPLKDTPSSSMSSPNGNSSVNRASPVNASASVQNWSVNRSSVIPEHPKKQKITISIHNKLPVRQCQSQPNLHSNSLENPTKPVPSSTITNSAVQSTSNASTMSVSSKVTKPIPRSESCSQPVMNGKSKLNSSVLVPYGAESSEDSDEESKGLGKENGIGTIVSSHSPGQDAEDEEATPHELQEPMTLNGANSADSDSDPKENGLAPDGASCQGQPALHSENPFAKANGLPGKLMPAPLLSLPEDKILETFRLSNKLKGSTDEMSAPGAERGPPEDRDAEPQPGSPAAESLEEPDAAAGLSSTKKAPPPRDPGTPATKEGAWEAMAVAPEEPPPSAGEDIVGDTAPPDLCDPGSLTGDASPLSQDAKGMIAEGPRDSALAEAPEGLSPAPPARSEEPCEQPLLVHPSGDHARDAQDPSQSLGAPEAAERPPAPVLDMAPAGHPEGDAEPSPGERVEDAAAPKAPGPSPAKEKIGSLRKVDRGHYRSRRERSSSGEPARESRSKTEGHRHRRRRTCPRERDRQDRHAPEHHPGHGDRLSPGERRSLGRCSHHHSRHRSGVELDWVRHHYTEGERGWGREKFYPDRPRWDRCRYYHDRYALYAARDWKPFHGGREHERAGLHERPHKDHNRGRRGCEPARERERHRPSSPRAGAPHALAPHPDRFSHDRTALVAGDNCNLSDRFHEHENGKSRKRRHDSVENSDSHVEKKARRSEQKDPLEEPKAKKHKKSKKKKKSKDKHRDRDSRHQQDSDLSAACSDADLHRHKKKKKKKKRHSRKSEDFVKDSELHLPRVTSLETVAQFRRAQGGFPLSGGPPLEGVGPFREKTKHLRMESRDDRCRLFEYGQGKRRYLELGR
In short: (§1)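 Labelled DUBs were enriched with NeutrAvidin, digested with LysC and trypsin, and run by diaPASEF LC-MS/MS. The labelling used Biotin-Ahx-Ub-VS at 0.5 µM final for 1 h on HEK293T lysate (495 µg per sample) previously treated in triplicate with fragment at 200 µM or vehicle for 3 h. Values are average log2 fragment/vehicle ratios by unpaired t-test on global-median-normalised Spectronaut quantities of proteins with ≥2 unique peptides.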

[2] = target: USP46 (UniProt P62068)
Chain of USP46 (P62068 whole entry): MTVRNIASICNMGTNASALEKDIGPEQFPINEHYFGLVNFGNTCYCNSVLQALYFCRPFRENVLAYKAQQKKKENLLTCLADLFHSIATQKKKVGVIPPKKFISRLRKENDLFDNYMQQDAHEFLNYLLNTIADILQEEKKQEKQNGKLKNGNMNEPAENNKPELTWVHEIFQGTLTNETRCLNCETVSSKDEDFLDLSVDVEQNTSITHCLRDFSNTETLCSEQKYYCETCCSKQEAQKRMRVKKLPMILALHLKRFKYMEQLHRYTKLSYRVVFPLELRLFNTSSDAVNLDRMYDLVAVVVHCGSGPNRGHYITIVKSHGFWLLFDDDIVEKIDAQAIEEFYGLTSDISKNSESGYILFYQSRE
In short: as §1

[3] = target: T2, USP47 (UniProt Q96K76)
T2 sequence (whole entry): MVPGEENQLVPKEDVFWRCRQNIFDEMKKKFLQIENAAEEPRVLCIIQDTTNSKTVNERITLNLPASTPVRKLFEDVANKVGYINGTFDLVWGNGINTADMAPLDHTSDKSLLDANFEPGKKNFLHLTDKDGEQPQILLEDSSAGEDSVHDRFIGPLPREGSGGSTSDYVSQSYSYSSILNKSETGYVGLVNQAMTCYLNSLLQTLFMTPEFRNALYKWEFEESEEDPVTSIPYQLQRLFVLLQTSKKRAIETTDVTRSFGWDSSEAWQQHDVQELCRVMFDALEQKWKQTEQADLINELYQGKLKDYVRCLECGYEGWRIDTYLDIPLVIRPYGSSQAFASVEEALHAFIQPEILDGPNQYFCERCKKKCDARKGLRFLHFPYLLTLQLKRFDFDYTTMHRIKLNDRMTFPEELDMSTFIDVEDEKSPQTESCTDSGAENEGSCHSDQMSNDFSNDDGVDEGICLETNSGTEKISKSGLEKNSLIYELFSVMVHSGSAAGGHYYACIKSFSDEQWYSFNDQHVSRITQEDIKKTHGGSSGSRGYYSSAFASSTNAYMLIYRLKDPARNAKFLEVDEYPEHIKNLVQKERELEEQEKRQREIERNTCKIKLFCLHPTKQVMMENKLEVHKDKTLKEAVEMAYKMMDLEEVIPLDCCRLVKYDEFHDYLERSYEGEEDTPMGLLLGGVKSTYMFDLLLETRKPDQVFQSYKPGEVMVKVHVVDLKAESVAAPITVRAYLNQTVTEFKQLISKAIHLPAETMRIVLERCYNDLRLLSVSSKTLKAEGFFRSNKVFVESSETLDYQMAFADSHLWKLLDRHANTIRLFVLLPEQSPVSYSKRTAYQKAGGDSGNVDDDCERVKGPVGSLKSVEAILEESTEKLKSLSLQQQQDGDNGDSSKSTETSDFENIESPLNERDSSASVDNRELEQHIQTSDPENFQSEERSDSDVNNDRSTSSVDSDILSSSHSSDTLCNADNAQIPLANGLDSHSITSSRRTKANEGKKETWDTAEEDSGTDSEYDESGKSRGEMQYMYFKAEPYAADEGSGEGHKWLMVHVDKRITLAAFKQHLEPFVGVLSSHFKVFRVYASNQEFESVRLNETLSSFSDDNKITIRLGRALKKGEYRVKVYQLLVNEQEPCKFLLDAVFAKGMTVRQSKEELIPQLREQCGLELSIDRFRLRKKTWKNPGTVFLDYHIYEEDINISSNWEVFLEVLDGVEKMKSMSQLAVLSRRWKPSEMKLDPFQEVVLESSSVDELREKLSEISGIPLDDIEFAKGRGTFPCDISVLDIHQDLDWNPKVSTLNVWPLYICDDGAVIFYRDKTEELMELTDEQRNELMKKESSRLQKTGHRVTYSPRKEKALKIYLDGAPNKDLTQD
In short: as §1

[4] = target: T3, USP48 (UniProt Q86UV5)
T3 sequence (whole entry): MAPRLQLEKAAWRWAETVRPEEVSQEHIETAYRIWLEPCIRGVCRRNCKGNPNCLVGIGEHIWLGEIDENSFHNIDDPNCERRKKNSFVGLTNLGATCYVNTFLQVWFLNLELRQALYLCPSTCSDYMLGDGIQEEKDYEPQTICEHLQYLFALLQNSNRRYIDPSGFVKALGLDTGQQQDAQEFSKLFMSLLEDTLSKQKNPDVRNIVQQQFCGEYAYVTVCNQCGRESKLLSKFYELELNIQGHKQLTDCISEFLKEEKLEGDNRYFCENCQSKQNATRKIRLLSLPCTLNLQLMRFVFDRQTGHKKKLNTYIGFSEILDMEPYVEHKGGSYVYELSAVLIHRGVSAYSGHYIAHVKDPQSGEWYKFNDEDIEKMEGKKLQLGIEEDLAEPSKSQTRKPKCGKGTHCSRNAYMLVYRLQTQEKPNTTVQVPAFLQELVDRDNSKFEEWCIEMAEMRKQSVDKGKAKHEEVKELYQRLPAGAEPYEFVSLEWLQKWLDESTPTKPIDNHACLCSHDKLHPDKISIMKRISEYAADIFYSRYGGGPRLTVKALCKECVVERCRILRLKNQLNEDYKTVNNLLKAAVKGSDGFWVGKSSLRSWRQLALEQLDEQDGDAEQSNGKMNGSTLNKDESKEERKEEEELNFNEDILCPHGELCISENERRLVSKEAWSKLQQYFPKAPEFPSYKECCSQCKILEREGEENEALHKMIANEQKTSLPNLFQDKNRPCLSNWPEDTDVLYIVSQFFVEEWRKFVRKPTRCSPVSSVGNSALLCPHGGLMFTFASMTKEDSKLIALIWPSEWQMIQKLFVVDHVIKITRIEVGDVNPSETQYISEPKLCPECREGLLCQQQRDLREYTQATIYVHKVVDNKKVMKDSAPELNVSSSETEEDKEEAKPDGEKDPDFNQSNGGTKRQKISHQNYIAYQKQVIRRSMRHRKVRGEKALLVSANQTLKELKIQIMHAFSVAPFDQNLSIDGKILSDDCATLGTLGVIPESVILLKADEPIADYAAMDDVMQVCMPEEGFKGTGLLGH
In short: as §1

[5] = target: T4, USP5 (UniProt P45974)
T4 sequence (whole entry): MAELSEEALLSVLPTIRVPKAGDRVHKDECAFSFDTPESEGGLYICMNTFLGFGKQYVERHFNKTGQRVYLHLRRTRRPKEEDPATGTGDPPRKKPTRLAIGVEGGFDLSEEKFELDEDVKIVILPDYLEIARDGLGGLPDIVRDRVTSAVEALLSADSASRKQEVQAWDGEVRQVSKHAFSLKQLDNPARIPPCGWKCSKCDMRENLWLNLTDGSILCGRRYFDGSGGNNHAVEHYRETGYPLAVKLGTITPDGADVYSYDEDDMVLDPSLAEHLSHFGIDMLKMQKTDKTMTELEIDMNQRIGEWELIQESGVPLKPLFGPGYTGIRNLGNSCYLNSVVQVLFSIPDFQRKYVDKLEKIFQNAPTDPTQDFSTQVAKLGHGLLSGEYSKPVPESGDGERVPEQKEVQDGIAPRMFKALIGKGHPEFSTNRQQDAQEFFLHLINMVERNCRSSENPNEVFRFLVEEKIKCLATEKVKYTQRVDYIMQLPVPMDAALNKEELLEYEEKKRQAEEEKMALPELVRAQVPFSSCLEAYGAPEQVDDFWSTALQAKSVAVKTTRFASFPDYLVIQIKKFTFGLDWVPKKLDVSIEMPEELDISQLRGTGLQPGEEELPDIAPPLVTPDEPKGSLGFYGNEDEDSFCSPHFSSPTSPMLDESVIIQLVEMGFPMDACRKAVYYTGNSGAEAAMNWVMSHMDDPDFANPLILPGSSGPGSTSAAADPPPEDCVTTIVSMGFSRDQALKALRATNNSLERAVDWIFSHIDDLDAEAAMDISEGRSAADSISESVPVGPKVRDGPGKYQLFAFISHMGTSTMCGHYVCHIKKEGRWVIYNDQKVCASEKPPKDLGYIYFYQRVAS
In short: as §1

[6] = target: USP54 (UniProt Q70EL1)
Chain of USP54 (Q70EL1 whole entry): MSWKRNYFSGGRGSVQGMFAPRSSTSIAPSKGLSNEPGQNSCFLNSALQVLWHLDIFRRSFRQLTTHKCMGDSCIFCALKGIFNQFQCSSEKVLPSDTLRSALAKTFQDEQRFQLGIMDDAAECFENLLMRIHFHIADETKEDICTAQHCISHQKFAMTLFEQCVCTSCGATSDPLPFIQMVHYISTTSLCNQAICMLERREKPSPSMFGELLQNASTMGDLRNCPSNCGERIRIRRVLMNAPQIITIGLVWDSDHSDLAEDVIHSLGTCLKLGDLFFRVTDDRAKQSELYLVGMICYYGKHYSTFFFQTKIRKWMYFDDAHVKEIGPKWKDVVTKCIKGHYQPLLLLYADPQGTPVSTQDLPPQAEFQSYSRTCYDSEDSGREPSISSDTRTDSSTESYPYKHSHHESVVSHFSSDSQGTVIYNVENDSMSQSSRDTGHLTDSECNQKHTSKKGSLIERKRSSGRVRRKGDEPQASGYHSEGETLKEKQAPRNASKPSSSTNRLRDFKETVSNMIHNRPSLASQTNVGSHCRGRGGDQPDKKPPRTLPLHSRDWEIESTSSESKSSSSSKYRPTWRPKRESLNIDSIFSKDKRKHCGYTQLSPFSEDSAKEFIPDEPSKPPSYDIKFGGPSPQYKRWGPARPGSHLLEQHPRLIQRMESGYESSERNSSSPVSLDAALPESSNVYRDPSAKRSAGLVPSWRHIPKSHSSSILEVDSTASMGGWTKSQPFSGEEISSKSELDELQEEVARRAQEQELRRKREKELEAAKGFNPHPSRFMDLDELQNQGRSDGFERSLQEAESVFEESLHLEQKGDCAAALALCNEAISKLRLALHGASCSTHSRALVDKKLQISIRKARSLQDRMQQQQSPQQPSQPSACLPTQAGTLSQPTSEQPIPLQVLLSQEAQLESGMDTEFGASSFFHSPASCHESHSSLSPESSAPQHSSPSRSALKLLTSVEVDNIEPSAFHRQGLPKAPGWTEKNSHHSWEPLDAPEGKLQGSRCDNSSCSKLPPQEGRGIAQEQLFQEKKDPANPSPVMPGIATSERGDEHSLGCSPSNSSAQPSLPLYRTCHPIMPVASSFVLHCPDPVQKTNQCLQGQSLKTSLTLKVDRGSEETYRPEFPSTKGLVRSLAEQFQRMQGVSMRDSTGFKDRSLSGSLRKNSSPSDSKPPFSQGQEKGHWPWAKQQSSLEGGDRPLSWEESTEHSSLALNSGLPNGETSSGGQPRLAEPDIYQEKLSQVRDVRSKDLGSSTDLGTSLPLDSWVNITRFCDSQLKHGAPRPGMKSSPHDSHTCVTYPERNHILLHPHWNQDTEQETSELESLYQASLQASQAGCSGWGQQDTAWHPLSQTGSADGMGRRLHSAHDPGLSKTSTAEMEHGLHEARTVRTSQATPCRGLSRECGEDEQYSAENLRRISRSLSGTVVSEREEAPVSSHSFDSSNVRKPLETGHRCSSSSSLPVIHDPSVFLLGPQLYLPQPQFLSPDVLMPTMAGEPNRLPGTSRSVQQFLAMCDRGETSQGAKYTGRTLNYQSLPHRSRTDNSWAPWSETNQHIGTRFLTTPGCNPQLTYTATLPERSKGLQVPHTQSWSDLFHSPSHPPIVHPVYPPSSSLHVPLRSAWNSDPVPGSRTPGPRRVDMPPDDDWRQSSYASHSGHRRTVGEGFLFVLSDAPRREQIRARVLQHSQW
In short: as §1

[7] = target: USP7 (UniProt Q93009)
In short: as §1

[8] = target: T5, USP8 (UniProt P40818)
T5 sequence (whole entry): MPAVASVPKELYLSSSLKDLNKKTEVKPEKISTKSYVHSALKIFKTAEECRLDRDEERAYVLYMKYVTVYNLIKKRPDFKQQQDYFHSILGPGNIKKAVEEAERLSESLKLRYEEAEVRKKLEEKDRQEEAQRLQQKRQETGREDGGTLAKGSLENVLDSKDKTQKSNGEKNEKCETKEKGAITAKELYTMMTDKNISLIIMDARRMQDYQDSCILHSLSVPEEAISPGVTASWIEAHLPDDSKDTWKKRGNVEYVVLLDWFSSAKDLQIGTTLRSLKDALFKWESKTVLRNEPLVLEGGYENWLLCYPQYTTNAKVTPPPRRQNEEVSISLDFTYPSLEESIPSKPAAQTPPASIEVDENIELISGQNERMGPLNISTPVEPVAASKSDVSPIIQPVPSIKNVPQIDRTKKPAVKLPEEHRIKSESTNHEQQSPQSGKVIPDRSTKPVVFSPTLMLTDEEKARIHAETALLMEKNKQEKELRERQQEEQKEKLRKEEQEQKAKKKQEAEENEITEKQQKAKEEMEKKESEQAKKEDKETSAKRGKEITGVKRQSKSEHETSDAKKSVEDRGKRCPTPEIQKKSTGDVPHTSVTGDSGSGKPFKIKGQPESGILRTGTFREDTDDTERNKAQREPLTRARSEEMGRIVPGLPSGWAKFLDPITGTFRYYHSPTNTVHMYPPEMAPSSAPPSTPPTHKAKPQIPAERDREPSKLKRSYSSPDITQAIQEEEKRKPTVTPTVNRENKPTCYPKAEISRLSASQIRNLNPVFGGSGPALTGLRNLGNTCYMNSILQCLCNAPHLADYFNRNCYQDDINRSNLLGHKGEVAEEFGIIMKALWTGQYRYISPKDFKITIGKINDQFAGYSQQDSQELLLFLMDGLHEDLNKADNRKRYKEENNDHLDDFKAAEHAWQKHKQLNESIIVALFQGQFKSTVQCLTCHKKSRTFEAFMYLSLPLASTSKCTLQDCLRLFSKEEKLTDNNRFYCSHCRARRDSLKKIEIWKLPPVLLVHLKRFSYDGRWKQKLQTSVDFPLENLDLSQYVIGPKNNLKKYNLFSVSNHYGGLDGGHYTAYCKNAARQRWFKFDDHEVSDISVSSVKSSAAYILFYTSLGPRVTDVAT
In short: as §1

[9] = target: USP9X (UniProt Q93008)
Chain of USP9X (Q93008 whole entry): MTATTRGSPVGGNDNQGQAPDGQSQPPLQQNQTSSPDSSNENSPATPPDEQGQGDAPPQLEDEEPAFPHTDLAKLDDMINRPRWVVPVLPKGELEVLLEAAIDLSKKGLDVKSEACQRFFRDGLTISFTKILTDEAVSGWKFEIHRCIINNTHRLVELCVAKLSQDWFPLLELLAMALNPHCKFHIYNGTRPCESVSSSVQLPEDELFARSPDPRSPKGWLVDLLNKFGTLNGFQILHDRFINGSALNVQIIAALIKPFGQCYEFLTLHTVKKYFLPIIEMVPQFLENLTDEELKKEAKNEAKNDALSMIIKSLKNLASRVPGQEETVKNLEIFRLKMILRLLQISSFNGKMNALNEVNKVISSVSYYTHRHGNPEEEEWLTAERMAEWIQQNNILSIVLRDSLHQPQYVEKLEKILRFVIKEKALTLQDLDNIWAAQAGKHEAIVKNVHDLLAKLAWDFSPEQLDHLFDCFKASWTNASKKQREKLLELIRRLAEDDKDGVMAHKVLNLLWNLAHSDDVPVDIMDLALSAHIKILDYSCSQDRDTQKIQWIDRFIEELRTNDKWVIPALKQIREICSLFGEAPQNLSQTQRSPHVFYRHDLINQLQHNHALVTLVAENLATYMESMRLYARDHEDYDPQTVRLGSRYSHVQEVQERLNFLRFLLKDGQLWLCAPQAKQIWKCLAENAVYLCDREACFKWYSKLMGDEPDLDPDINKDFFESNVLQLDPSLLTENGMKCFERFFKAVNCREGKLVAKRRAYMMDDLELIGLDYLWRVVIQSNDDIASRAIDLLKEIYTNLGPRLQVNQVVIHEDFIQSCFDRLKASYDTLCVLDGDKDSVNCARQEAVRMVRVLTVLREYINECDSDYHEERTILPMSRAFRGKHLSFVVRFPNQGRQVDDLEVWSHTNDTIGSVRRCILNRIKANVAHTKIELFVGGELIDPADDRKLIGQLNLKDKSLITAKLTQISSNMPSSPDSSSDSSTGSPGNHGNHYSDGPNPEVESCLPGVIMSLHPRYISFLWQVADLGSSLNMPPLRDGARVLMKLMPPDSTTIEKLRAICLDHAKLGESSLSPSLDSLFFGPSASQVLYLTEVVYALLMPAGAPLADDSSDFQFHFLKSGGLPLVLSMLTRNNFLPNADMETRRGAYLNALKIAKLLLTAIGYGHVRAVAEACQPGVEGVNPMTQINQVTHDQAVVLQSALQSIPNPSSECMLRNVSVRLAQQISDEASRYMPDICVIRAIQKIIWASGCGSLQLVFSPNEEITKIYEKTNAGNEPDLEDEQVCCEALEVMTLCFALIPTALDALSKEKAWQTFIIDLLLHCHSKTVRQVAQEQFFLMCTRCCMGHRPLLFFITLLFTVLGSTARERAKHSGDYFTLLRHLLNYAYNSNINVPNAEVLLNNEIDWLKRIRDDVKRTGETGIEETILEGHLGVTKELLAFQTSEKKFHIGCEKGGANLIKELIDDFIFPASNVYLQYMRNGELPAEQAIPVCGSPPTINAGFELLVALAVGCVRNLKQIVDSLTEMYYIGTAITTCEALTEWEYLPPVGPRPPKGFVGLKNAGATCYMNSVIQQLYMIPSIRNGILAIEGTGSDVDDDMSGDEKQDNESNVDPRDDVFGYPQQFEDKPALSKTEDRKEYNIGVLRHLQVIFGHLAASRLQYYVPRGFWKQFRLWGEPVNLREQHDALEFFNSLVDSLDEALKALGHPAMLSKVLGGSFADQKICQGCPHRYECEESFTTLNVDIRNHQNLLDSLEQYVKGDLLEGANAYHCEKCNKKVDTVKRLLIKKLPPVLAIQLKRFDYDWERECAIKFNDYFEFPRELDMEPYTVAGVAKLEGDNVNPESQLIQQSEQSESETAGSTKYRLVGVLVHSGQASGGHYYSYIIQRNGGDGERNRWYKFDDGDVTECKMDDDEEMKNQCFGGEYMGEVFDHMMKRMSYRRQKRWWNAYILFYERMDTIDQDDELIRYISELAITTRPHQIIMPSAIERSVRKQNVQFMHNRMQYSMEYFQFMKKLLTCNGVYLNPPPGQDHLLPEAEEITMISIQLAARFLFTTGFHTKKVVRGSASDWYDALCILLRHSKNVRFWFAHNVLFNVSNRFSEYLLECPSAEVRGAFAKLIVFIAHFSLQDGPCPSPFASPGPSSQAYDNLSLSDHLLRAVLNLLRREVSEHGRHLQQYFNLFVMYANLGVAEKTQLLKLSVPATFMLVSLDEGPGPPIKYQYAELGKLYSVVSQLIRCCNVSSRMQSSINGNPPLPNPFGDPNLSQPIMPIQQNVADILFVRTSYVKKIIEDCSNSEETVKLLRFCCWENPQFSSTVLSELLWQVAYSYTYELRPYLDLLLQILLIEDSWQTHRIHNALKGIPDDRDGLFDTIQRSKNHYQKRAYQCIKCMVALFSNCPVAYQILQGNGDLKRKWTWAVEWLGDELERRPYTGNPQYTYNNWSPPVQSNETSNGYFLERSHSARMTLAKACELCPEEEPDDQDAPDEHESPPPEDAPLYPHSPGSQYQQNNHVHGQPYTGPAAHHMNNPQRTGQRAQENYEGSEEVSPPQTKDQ
In short: as §1

[10] = target: UniProt O00487
Chain of UniProt O00487 (O00487 whole entry): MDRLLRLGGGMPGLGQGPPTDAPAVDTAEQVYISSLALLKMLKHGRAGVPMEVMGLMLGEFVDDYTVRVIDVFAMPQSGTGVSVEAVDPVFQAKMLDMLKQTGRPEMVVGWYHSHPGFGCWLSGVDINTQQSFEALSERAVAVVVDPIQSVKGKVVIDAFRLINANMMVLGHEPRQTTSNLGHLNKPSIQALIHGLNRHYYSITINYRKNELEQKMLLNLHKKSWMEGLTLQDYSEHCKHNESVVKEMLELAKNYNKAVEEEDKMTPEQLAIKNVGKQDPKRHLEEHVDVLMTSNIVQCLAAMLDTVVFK
In short: as §1

Measured: log2 ratio of Biotin-Ahx-Ub-VS probe labelling

Cc1ccn2cc(CNC(=O)CCl)nc2c1.Cl
inactive: [1] 0.192 | [2] -0.0106 | [3] -0.5 | [4] -0.153 | [5] 0.0336 | [6] 0.581 | [7] -0.341 | [8] -0.325 | [9] -0.141 | [10] -0.0788

CS(=O)(=O)c1ccc(NC(=O)CCl)cc1
inactive: [1] 0.0549 | [2] 0.119 | [3] -0.0487 | [4] -0.946 | [5] 0.0085 | [6] 0.431 | [7] -0.156 | [8] 0.012 | [9] -0.388 | [10] -0.115

CN(CCc1ncc(Br)cn1)C(=O)CCl.Cl
inactive: [1] 0.325 | [2] -0.136 | [3] -0.331 | [4] -0.46 | [5] 0.24 | [6] 0.619 | [7] -0.266 | [8] -0.602 | [9] -0.319 | [10] -0.0172
